# Active and inactive are the calls of the source.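 The calls were made as follows, unless noted: active = visually confirmed hit in the image check and inhibition above 20%; inconclusive = visually confirmed hit but inhibition not above 20%; inactive = no visual hit in the image check.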
# Tests used:
# [1] = inhibitors of TNFa-induced NFkB p65 translocation, primary screen, imaging, HUVEC, MLSMR starter and 10KST1 sets (AID 438;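 active = inhibition above 20% together with a positive visual image hit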;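 also: compound added about 3h40 before a 20 min TNFalpha stimulation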;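 as to inhibition: signal is the nuclear over cytoplasmic p65 intensity ratio per well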); settings: HUVEC TNFa-induced p65 nuclear translocation; cell count: measured here: nuclei count (cytotoxicity indicator), at 2.08 µM; inhibition: at 2 µM, stronger effect = higher value, 0% TNFa-plus-vehicle, 100% no-TNFa wells
# [2] = inhibitors of mutant huntingtin aggregation, primary screen, imaging, exon1htt(103Q)mCFP cells, high-content imaging (AID 483;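 active = visual image review flags a hit and inhibition of aggregation exceeds 20%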;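 also: compound exposure lasted 3 days before fixation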;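 as to nuclei count: percent of the per-plate median nuclei count of sample wells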); settings: exon1htt(103Q)mCFP cell line, aggregate imaging, at 2 µM; inhibition of aggregation: stronger effect = higher value; nuclei count: measured here: cell count, toxicity
# [3] = inhibitors of E-selectin induction by TNFa, primary screen, imaging, HUVEC, immunofluorescence, MLSMR starter and 10KST1 sets (AID 487); settings: HUVEC TNFalpha-induced E-selectin immunofluorescence imaging, at 2 µM; inhibition: stronger effect = higher value; nuclei count: measured here: cell number, toxicity;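 as to inhibition: signal is fraction of cell area covered by stained E-selectin grains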;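 as to nuclei count: 100% = median nuclei count of all wells on the same plate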
# [4] = target: Voltage-gated potassium channel subunit beta-2 (Rattus norvegicus) (UniProt P62483); assay: KvBeta enzyme negative modulators, primary screen, biochemical, NADPH fluorescence (AID 622;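 active = fluorescence slope higher than the sample average by over 3 SD, cut at about -0.22 in these data, passing the limit was not always enough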;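 also: slope of raw intensity against log time taken from 70 to 1610 s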); settings: recombinant KvBeta, 4-cyanobenzaldehyde reduction, at 10 µM, stronger effect = higher value
# [5] = target: Voltage-gated potassium channel subunit beta-2 (Rattus norvegicus) (UniProt P62483); assay: KvBeta positive modulators, primary screen, biochemical, NADPH fluorescence (AID 623;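 active = NADPH fluorescence slope more negative than the mean of all samples by about 3 SD, 99.7% confidence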;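 also: fluorescence intensity change per second fitted from 20 to 320 s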); settings: Recombinant KvBeta, NADPH fluorescence decrease slope, 10 min; at 10 µM; stronger effect = lower value
# [6] = target: Alpha-2C adrenergic receptor (Homo sapiens) (UniProt P18825); assay: modulators of alpha2C/GIRK thallium flux, primary screen, cell-based, HEK293 alpha2C/GIRK1/2 (AID 624;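 active = fluorescence slope after compound addition differing from the mean of all screened samples at 99.7% confidence, in either direction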;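 also: slope of fluorescence ratio to pre-addition baseline per second over 15 to 24 s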); settings: thallium flux BTC fluorescence, at 10 µM, actives lie on both sides
# [7] = inhibitors of Sendai virus-induced IRF3 signaling, primary screen, TLR/RLR signaling modifier project, cell-based, Sendai virus stimulus, luciferase, 10K MLSCN set (AID 602276;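 active = inhibition at or above 50% at 10 µM; inactive = inhibition below 50%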;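 also: firefly luciferase from ISG56 promoter only with Renilla not read in this screen; 0% = Sendai virus plus DMSO and 100% = medium plus DMSO without virus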); settings: HEK293 RL24 IRF3 luciferase reporter, at 10 µM, stronger effect = higher value
# [8] = inhibitors of poly I:C-induced TLR3 signaling, primary screen, cell-based, poly I:C stimulus, luciferase, 10K MLSCN set (AID 602277;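 active = inhibition of the reporter signal at or above 50%; inactive = inhibition below 50%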); settings: HEK293-TLR3 RL24 IRF3 luciferase reporter, at 10 µM, stronger effect = higher value
# Alpha-2C adrenergic receptor (Homo sapiens), sequence (P18825 whole entry, looked up): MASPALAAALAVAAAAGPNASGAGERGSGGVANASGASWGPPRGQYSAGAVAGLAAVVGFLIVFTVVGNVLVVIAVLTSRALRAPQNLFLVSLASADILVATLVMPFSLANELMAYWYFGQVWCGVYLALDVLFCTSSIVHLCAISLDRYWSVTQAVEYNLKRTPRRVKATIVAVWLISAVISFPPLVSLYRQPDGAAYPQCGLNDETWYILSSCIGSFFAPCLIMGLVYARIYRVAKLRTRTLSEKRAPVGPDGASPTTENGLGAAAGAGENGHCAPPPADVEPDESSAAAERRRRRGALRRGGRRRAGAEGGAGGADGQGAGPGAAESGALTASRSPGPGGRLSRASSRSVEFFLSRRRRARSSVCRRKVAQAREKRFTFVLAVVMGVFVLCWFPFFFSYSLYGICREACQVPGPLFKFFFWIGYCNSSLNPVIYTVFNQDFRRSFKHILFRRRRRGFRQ
# Voltage-gated potassium channel subunit beta-2 (Rattus norvegicus), sequence (P62483 whole entry, looked up): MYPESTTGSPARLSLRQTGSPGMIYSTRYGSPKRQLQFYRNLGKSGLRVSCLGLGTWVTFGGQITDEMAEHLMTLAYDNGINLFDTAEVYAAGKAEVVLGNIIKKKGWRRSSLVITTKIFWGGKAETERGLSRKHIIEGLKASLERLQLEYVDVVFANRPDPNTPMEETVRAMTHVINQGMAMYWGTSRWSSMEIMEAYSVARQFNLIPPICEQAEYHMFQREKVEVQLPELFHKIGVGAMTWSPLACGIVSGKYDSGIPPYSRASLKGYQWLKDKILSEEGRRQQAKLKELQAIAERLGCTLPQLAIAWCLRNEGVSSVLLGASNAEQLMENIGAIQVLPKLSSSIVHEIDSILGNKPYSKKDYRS
Compound,cell count [1],inhibition [1],inhibition of aggregation [2],nuclei count [2] [%],inhibition [3],nuclei count [3] [%],fluorescence slope [4],NADPH fluorescence slope [5],slope [6],inhibition [7],inhibition [8]
COc1cc(C2N=C(c3ccccc3)NO2)cc(Br)c1O (stereo not drawn),770,4.6% (inactive),-13.7% (inactive),94.3,-121% (inactive),108,-0.546 (inactive),2.2e-05 (inactive),0.00675 (inactive),-15.8% (inactive),-15.1% (inactive)
Cc1cc(C)n(CC(=O)O)n1,341,-1.8% (inactive),-4.2% (inactive),102,-49.5% (inactive),121,-0.317 (inactive),-5.4e-05 (inactive),0.0047 (inactive),12.8% (inactive),18.3% (inactive)
CC(=O)NC(CCS(C)(=O)=O)C(=O)Nc1cccc(C)c1 (stereo not drawn),600,8.7% (inactive),2.5% (inactive),110,21.6% (inactive),95.7,-0.579 (inactive),1.1e-05 (inactive),0.00598 (inactive),-14.8% (inactive),-1.13% (inactive)
O=C(Nc1nnc(N2CCCCCC2)s1)c1cc(-c2ccc(Br)cc2)on1,890,1.2% (inactive),5.2% (inactive),85.6,-76.6% (inactive),120,-0.612 (inactive),-2.8e-06 (inactive),0.00651 (inactive),5.43% (inactive),23.2% (inactive)
OCCn1c(-c2ccc3c(c2)OCO3)csc1=Nc1ccccc1,565,0.2% (inactive),-0.6% (inactive),66.3,-41.5% (inactive),112,-0.59 (inactive),-2.7e-05 (inactive),0.00284 (inactive),-34% (inactive),-121% (inactive)
O=C1C(C=NCCCn2ccnc2)=C(O)c2ccccc21,422,5.8% (inactive),-8.1% (inactive),104,-50.8% (inactive),113,-0.589 (inactive),-2.7e-05 (inactive),0.0063 (inactive),9.44% (inactive),37.1% (inactive)
CCc1nnc(NC(=O)CSc2nnc(-c3ccc(OC)cc3)n2C)s1,648,14.3% (inactive),21.9% (inactive),66.3,5.4% (inactive),112,-0.609 (inactive),-3e-05 (inactive),0.00434 (inactive),12.5% (inactive),20.1% (inactive)
O=C(Nc1ccc(N2CCOCC2)cc1)c1cc2ccccc2o1,775,-1.9% (inactive),7.2% (inactive),106,-29.4% (inactive),97.9,-0.479 (inactive),1.9e-05 (inactive),0.003 (inactive),-72.9% (inactive),-187% (inactive)
COc1ccc(NC(=O)CN2CCN(CC(=O)Nc3cc(OC)cc(OC)c3)CC2)cc1,306,-3.6% (inactive),8% (inactive),89.1,4.7% (inactive),84.6,-0.442 (inactive),-0.000127 (inactive),0.00643 (inactive),13.3% (inactive),32.4% (inactive)
C=CCn1c(Br)nc2c1c(=O)[nH]c(=O)n2C,372,-4.7% (inactive),8.4% (inactive),92.3,-62% (inactive),116,-0.373 (inactive),-3.1e-05 (inactive),0.00545 (inactive),15.8% (inactive),9.88% (inactive)
O=C(Nc1ccc(Cl)c(C(F)(F)F)c1)N1CCCC(O)C1 (stereo not drawn),356,4.5% (inactive),-4.8% (inactive),106,-50.8% (inactive),107,-0.453 (inactive),2.2e-05 (inactive),0.00599 (inactive),1.7% (inactive),-22.3% (inactive)
CCOC(=O)N1CCN(C(=O)c2n[nH]c(=O)c3ccccc23)CC1,515,-9.4% (inactive),-7.2% (inactive),107,-37.5% (inactive),80.9,-0.591 (inactive),-2.8e-05 (inactive),0.00361 (inactive),-11.6% (inactive),-3.48% (inactive)
CCCN(Cc1cc2cc(C)ccc2[nH]c1=O)C(=O)c1cccc(OC)c1,594,8.2% (inactive),-3.9% (inactive),101,-74% (inactive),107,-0.506 (inactive),-5.1e-05 (inactive),0.00579 (inactive),10.4% (inactive),10.9% (inactive)
COc1ccc(CC(=O)Nc2c3c(nn2-c2cccc(Cl)c2)CS(=O)C3)cc1 (stereo not drawn),466,5.7% (inactive),-8.1% (inactive),101,-43.1% (inactive),87.6,-0.492 (inactive),2.6e-05 (inactive),0.00562 (inactive),9.81% (inactive),14.2% (inactive)
CC(C)Cc1cc(C(=O)Nc2c(F)cc(F)cc2Br)no1,783,7.4% (inactive),-5% (inactive),114,-4.5% (inactive),120,-0.594 (inactive),3.8e-06 (inactive),0.00483 (inactive),-6.27% (inactive),2.03% (inactive)
COC(=O)CSC1=C(C#N)C(c2ccccc2)CC(=O)N1 (stereo not drawn),317,1.5% (inactive),-2.2% (inactive),89.5,7.2% (inactive),86.9,-0.372 (inactive),-1.7e-05 (inactive),0.00515 (inactive),25.3% (inactive),21.9% (inactive)
CCCCCCOC(=O)C(C#N)c1nc2ccccc2nc1N1CCCCC1 (stereo not drawn),513,5.7% (inactive),6.3% (inactive),89.3,-28.3% (inactive),137,-0.393 (inactive),3.7e-05 (inactive),0.00357 (inactive),6.89% (inactive),23.9% (inactive)
Cc1c2cnn(CC(=O)N3CCN(c4ncccn4)CC3)c(=O)c2c(C)n1Cc1ccc(F)cc1,405,-9.2% (inactive),4.7% (inactive),99.5,-130% (inactive),118,-0.371 (inactive),-3.3e-05 (inactive),0.00444 (inactive),-14.2% (inactive),-8.56% (inactive)
CCOc1ccc(N(CC)C(=O)COc2cc(=O)n(C)c3ccccc23)cc1,622,16.5% (inactive),-19.7% (inactive),101,-47.3% (inactive),118,-0.516 (inactive),7.5e-06 (inactive),0.0065 (inactive),12.4% (inactive),29.8% (inactive)
COc1ccc(CCNC(=O)C2CCN(S(=O)(=O)c3cc(OC)ccc3OC)CC2)cc1,269,-5.3% (inactive),3% (inactive),93.2,-26.1% (inactive),98.3,-0.39 (inactive),-6.1e-05 (inactive),0.00597 (inactive),14.7% (inactive),31.4% (inactive)
Cc1ccc2c(c1)C(O)(CC(=O)c1ccc3c(c1)OCO3)C(=O)N2 (stereo not drawn),671,9.5% (inactive),-46.3% (inactive),93.9,16.8% (inactive),93.3,-0.511 (inactive),-5e-05 (inactive),0.00523 (inactive),0.102% (inactive),23% (inactive)
N#Cc1nc(COc2ccccc2)oc1NCCCn1ccnc1,371,5.2% (inactive),0.8% (inactive),95.5,6.7% (inactive),90.9,-0.629 (inactive),-1.3e-05 (inactive),0.00641 (inactive),-11.6% (inactive),-1.22% (inactive)
O=[n+]1c2c(n([O-])c3c1CCCC3)CCCC2,658,5.8% (inactive),-17.7% (inactive),109,54.7% (inactive),75.8,-0.399 (inactive),-6.5e-05 (inactive),0.00619 (inactive),11.8% (inactive),24% (inactive)
O=C(NCC(=O)N(Cc1cccs1)C(C(=O)NC1CCCC1)c1ccncc1)c1ccco1 (stereo not drawn),478,-2.9% (inactive),-19.3% (inactive),107,-26.6% (inactive),114,-0.25 (inactive),-2e-05 (inactive),0.00557 (inactive),13.3% (inactive),16.2% (inactive)
COC(=O)c1cnc2c(C(F)(F)F)cccc2c1OC,595,-8.5% (inactive),-5% (inactive),61.8,-64.2% (inactive),84.8,-0.605 (inactive),6.9e-06 (inactive),0.0043 (inactive),9.38% (inactive),10.1% (inactive)
O=C1CCNc2cc3ccccc3cc21,356,2.5% (inactive),32.4% (inactive),80.4,24.1% (inactive),99.3,-0.472 (inactive),-0.000147 (inactive),0.00661 (inactive),21.5% (inactive),32.3% (inactive)
CCCCOC(=O)Cn1c(=O)oc2ccc(C)cc21,741,-5.8% (inactive),3.3% (inactive),38,-96.5% (inactive),109,-0.589 (inactive),-4.7e-05 (inactive),0.00659 (inactive),-5.21% (inactive),7.21% (inactive)
CCN1CCCC1CN=Cc1c(O)n(-c2ccccc2)c(=O)c2ccccc12 (stereo not drawn),609,-0.3% (inactive),-8.1% (inactive),109,-12.1% (inactive),97.6,-0.598 (inactive),-2e-05 (inactive),0.00513 (inactive),-6.81% (inactive),16.9% (inactive)

# — PubChem BioAssay
